Only some compounds are listed: those with a hit (about 3% of all), similar ones and a draw of the others.
IP6K1 inh – Primary qHTS assay for small molecule inhibitors of Inositol hexaphosphate kinase 1 (IP6K1); Inositol hexakisphosphate kinase 1 (Homo sapiens), Q92551; IP6K1 kinase, ADP-Glo luminescence, 2 h; active compounds read low; activity change, % (series mostly up to about 58 µM); 0.81% of 140,000 active; AID 1645851, 2021; in the data active = activity change below about -25%
Target sequence (Q92551 whole entry, looked up): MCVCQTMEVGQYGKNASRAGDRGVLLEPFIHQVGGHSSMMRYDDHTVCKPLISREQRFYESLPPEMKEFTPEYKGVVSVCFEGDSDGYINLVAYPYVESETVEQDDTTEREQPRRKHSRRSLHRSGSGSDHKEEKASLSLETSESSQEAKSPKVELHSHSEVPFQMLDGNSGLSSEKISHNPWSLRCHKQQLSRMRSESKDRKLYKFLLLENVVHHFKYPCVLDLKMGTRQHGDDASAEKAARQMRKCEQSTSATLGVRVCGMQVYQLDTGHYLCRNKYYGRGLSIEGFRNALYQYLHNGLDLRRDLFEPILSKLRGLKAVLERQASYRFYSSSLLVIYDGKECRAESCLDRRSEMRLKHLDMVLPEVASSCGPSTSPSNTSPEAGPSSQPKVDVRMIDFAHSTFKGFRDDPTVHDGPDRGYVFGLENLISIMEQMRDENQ
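ADP-Glo luminescence measures ADP made by human IP6K1 during a 2 h RT reaction with ATP/IP6 (mix at 1.3 mM/130 uM); top library doses 57.5 and 19.1 uM final.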
KDM5B inhibitor – Primary screen for KDM5B Histone Demethylases FDH-coupled qHTS; Lysine-specific demethylase 5B (Homo sapiens), Q9UGL1; KDM5B demethylase, FDH-coupled NADH fluorescence (FDH is formaldehyde dehydrogenase); Potency, µM (top dose mostly 57.7 µM), usual class: inhibitors; 2.6% of 220,000 active; AID 1347165, 2019; also: nearly all actives have a fitted effect of over 70% in size
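Coupled FDH/NAD⁺ fluorescence readout. KDM5BΔAP 200 nM final; compound titration, 10 min RT preincubation; substrate mix 12.5 µM H3K4me3, 25 µM 2-OG, 50 µM Fe(II), 100 µM ascorbate, 0.25 mM NAD⁺, 0.25 U/mL FDH; ΔRFU over 30 min.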
SNCA expr inhib – Primary qHTS assay for inhibitors of alpha-synuclein gene (SNCA) expression. HEK-293 SNCA-luciferase knock-in, luminescence, 24 h. AID 1671194, 2021. Potency, µM (doses to about 57.2 µM), most hits filed as inhibitors. 0.17% of 140,000 active; also: nearly all actives have a fitted effect of over 45% in size
HEK293 viab – GF-AFC viability counterscreen for inhibitors of alpha-synuclein gene (SNCA) expression. HEK-293-SNCA-luc viability, GF-AFC fluorescence, 24 h. Potency, µM (series often up to 57.1 µM), hits mostly cytotoxic. 0.12% of 150,000 active; also: nearly all actives have a fitted effect of over 30% in size
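HEK-293-SNCA-luc cells (1500/well) plated 24 h, then exposed 24 h to a dilution series; GF-AFC added 30 min at 37C, fluorescence 405/540 nm; normalised to medium-only and DMSO wells, Hill fit.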
Numbers stand for hits; – = inactive; ? = inconclusive; · = not tested or not shown; [ ] = dose if it differs, or a comment. Unless noted, calls follow the shape of the dose curve; as a rule, active = well fitted curve in the direction sought with a large enough effect; inconclusive = small, poorly fitted or top-dose-only effect, or another doubt; inactive = no such curve, though single readings can be large; an effect the other way counts as inactive or inconclusive.

SMILES | IP6K1 inh | KDM5B inhibitor | SNCA expr inhib | HEK293 viab
Cc1ccc([S+](=O)([O-])N2CCCC(C(=O)N3CCCC(c4nc5ccncc5[nH]4)C3)C2)cc1 (stereo unspecified) | – | · | – | ?
C[C@H](C(=O)N1CCOCC1)C1CC[C@@]2(C)Cc3sc(CS(=O)(=O)C(C)(C)C)nc3[C@@H](C)[C@@H]2[C@H]1O (stereo partly specified) | – | – | – | –
COc1ccc(F)cc1-c1ccc(CN2CCC(N[S+](=O)([O-])c3ccc(C)cc3)C2)cc1 (stereo unspecified) | – | · | · | ·
COc1ccc(Nc2ccnc(N3CCC(N[S+](=O)([O-])c4cccs4)CC3)n2)cc1 | – | · | – | ?
CC(=O)N1CCCC2(C1)CN(C)c1ccc(C(=O)NCC(C)C)cc12 (stereo unspecified) | – | 31.6µM | – | –
Fc1ccccc1-c1noc(-c2nc(-c3ccc4c(c3)OCO4)no2)n1 | – | 25µM | – | –
COc1cccc(C(=O)NC2CCN(c3nnc4ccccn34)CC2)c1 | – | 28.2µM | – | –
O=C(CC1CNCCO1)N1CCc2nc(-c3ccc(Cl)cc3)[nH]c2C1 (stereo unspecified) | – | 25µM | – | –
CNC(=O)c1cc(-c2cccc(OC)c2OC)cc2c1OCCN2Cc1cccnc1 | – | 32µM | – | –
CC(C)OCCCNC(=O)c1cc(C2CC2)nc2onc(C3CCCN3)c12 (stereo unspecified) | – | ? | – | –
CN(C)CCN(C)C(=O)c1cc(-c2ccccc2F)cc2c1OCCN2Cc1cccnc1 | – | – | – | –
CCCc1cc(NCCN(C)C)n2nc(C)c(-c3ccccc3)c2n1 | · | – | · | ·
Cc1cccc(NC(=O)Nc2nnc(N3CCCC3)s2)c1 | – | – | – | –
O=C(Nc1ccc(Cl)cc1Cl)c1cccn2nccc12 | – | 32µM | – | –
O=C(CNC(=O)c1ccc(-c2cccc(C(F)(F)F)c2)cc1)NC1CCCC1 | – | · | – | –[12.5 µM]
CCCCS(=O)(=O)c1oc(-c2ccc(F)cc2)nc1S(=O)(=O)c1ccc(C)cc1 | – | – | ? | ?
Cc1cccc(-c2nccc3c(=O)cc(N4CCN(C)CC4)oc23)c1 | – | 35.5µM | – | ?
O=C(NCCc1ccc(F)cc1)C1CCCCN1Cc1ccc(-c2ccsc2)cc1 (stereo unspecified) | – | · | – | –
Cc1cc2cc(-c3c(C)noc3C)nc(-c3ccc([S+](C)(=O)[O-])cc3)c2o1 | – | 35.5µM | – | –
Cn1c(CNC(=O)c2cc[nH]c2C2CCCNC2)nc2ccccc21 (stereo unspecified) | – | 31.6µM | – | –[12.5 µM]
COc1ccccc1-c1cccc(CN2CCC(NC(=O)NC(C)C)CC2)c1 | – | · | – | –
COc1ccc2[nH]c(=O)c(CCC(=O)NCCN3CCCCCC3)cc2c1 | – | 28µM | – | –
O=[S+]([O-])(c1ccccc1)c1nnn2c1nc(N1CCC(F)CC1)c1ccccc12 | – | ? | – | –
O=C1CC2(CCN(C(=O)c3cnn4ccccc34)CC2)CN1Cc1ccccc1 | – | 20µM | – | –
Cc1ccc(C)c(N2CCN(C(=O)c3noc(-c4ccc[nH]c4=O)n3)CC2)c1 | – | 28µM | – | –
SMILES | IP6K1 inh | KDM5B inhibitor | SNCA expr inhib | HEK293 viab
O=C(CCCc1ccccc1)NC1CCN(c2cc(-c3ccccc3)[nH]n2)CC1 | – | – | – | –
CCc1nc2nc(C)c(NS(=O)(=O)c3ccc(F)cc3)c(=O)n2[nH]1 | · | – | · | ·
O=C1CC(c2noc(-c3ccc4c(c3)OCO4)n2)CN1c1ccc(Cl)cc1 (stereo unspecified) | – | 28µM | – | –
Cc1ccc(C)c(C(=O)NCc2nnc3ccc(-c4ccc(C)c(C)c4)nn23)c1 | – | 14.1µM | – | –
Cc1nn(C)c(C)c1S(=O)(=O)N1CCCC(C(=O)N2CCCn3nc(-c4ccc(F)cc4)cc3C2)C1 (stereo unspecified) | – | · | – | –
Cc1cc(C(=O)NCCCOC(C)C)c2c(C3CCCN3)noc2n1 (stereo unspecified) | – | 50µM | – | –
CC(C)CNC(=O)c1ccc2c(c1)NC(C)(COCC1CC1)CO2 (stereo unspecified) | – | 39.8µM | – | –
CC(C)NC(=O)c1ccc2nc(-c3ccccn3)oc2c1 | – | · | ? | –
CN(C)C[C@@H]1CN(c2ncccn2)C[C@H]1NC(=O)c1ccccc1Cl | – | 22.4µM | – | –

Bioassay records: PubChem BioAssay, National Center for Advancing Translational Sciences (NCATS)
